Inconclusive results are not listed. The source made the active and inactive calls. Unless noted, calls follow the shape of the dose curve; as a rule, active = well fitted curve in the direction sought with a large enough effect; inconclusive = small, poorly fitted or top-dose-only effect, or another doubt; inactive = no such curve, though single readings can be large; an effect the other way counts as inactive or inconclusive.
Legend:
[1] = AP1 Signaling Pathway (AID 357; active = well fitted curve in either direction with a large enough effect, not every such curve was filed as active;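 also: ME-180 reporter cells stimulated with EGF at its EC50 level; % is scaled to controls: 0 for no effect and ±100 for the full control effect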)
Outline: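 Beta-lactamase reporter under AP-1 response element, ME-180 background. Stimulus: EC50 EGF. Compound exposure 5 h, 37 °C. Detection: CCF4, 2.5 h RT, 460/530 nm. Values: AC50 from titration.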

[2] = target: Cytochrome P450 1A2 (Homo sapiens) (UniProt P05177); assay: p450-cyp1a2 (AID 410; calls by dose curve; also: potency is read from the fitted curve at half-maximal effect;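 as to activity change, negative = inhibition: -100% = full effect of reference inhibitor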)
Chain of Cytochrome P450 1A2 (Homo sapiens) (P05177 whole entry, looked up): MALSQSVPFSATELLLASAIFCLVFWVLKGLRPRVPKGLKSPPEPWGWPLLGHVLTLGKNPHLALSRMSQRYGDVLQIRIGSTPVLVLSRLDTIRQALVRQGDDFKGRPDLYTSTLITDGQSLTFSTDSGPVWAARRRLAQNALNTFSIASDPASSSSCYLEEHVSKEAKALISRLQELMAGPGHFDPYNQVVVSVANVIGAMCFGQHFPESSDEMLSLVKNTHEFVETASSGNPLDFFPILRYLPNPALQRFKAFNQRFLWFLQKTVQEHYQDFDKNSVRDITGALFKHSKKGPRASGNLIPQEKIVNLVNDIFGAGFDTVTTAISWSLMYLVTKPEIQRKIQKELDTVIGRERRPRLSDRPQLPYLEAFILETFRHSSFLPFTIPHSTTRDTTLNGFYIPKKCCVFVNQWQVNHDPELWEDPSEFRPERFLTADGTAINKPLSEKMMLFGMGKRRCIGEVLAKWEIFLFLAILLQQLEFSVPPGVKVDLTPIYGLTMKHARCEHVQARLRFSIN
Outline: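 Luminescent demethylation readout: Luciferin-ME (100uM, equal to Km) turned over by 20nM CYP1A2 for 60 min at room temperature after NADPH regeneration addition, following 10 min compound preincubation. Normalization used 57 uM furafylline as full inhibition.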

[3] = NFAT Signaling Pathway (AID 444; active = well fitted curve in either direction with a large enough effect, not every such curve was filed as active;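 also: carbachol stimulus at about its EC50 of 1 µM final; % is scaled to controls: 0 for no effect and ±100 for the full control effect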); settings: Jurkat NFAT-bla M1, carbachol, beta-lactamase ratio, 5 h; at 17.2 µM (top of the series) unless noted
Outline: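 Jurkat cells carrying an NFAT-driven β-lactamase reporter and co-transfected muscarinic M1 receptor were treated with compound plus carbachol (1 uM final, an EC50 level) for 5 h at 37 °C. CCF4 loading followed for 1 h at RT; 460/530 nm ratio gave %activity.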

[4] = Stat Signaling Pathway (AID 446; active = well fitted curve in either direction with a large enough effect, not every such curve was filed as active;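 also: ME-180 cervical cancer cells given 40 pM IL-6 alongside compound; SIE-controlled beta-lactamase reporter measured as 460/530 nm FRET emission ratio; % is scaled to controls: 0 for no effect and ±100 for the full control effect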)
Outline: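 Overnight-plated ME-180 cells bearing a STAT Inducible Element beta-lactamase reporter; 5 h co-exposure to compound and 40 pM IL-6; values normalized to 300 pM IL-6 and 125 nM JAK inhibitor controls.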

[5] = target: Glucocorticoid receptor (Homo sapiens) (UniProt P04150); assay: GR-GFP Redistribution (AID 450;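 active = compounds whose dose series gives a full or clear partial fitted curve of increased nuclear translocation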; also: potency is read from the fitted curve at half-maximal effect); settings: U2OS GR-GFP nuclear translocation, laser cytometry, 2 h
Chain of Glucocorticoid receptor (Homo sapiens) (P04150 whole entry, looked up, the tested form may be a part): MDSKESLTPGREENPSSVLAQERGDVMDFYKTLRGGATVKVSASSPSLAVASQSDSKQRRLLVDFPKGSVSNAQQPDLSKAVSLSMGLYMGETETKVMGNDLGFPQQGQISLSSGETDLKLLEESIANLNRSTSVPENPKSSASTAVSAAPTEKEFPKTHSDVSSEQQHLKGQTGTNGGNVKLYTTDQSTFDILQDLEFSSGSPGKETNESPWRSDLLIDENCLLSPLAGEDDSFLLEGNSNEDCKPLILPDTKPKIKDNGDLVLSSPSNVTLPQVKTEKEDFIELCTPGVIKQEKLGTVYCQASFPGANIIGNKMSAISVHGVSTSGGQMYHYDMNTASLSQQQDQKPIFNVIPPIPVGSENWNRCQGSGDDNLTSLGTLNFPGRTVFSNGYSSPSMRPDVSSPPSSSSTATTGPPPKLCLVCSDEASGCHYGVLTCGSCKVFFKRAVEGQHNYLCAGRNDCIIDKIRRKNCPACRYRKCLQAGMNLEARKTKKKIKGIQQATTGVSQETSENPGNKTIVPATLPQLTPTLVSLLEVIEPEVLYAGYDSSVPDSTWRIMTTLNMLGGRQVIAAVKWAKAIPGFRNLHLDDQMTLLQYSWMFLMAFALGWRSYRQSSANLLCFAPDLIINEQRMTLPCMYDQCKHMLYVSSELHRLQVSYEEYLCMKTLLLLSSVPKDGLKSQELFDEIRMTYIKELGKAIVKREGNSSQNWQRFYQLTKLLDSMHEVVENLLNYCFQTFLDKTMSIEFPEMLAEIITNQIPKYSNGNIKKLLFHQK

[6] = target: Glucocorticoid receptor (Homo sapiens) (UniProt P04150); assay: GR-EFC Redistribution (AID 451; calls by dose curve; also: potency is read from the fitted curve at half-maximal effect); settings: CHO-K1 GR-EFC translocation, beta-gal luminescence, 2 h
Outline: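 CHO-K1 cells stably expressing nuclear-localized β-gal enzyme acceptor and GR fused C-terminally to the enzyme donor fragment; ligand-driven nuclear translocation restores β-gal by complementation. Compounds titrated up to 46 uM final, 2 h at 37 °C; luminescence read.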

[7] = target: Mitogen-activated protein kinase 10 (Mus musculus) (UniProt Q61831); assay: JNK3 AlphaScreen Assay (AID 530; active = well fitted curve in either direction with a large enough effect, not every such curve was filed as active;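 also: kinase came from lysate of stimulated human HepG2 cells; signal reports phosphorylation of biotinylated GST-cJun 1-79 at Ser73 with 10 µM ATP; % is scaled to controls: 0 for no effect and ±100 for the full control effect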)
Outline: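 Phosphorylation of biotinylated GST-cJun(1-79) at Ser73 is measured by AlphaScreen proximity luminescence. Enzyme is JNK3 in HepG2 lysates activated with interleukin-1beta and tumor necrosis factor alpha; ATP is 10 uM final.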

[8] = target: 3',5'-cyclic-AMP phosphodiesterase 4B (Homo sapiens) (UniProt Q07343); assay: qHTS Assay for Inhibitors of PDE-IV (AID 607; active = well fitted activation curve with a large enough effect in the main read-out, with a control signal flat, not every such curve was filed as active; also: % of control where 0% means no effect)
Chain of 3',5'-cyclic-AMP phosphodiesterase 4B (Homo sapiens) (Q07343 whole entry, looked up): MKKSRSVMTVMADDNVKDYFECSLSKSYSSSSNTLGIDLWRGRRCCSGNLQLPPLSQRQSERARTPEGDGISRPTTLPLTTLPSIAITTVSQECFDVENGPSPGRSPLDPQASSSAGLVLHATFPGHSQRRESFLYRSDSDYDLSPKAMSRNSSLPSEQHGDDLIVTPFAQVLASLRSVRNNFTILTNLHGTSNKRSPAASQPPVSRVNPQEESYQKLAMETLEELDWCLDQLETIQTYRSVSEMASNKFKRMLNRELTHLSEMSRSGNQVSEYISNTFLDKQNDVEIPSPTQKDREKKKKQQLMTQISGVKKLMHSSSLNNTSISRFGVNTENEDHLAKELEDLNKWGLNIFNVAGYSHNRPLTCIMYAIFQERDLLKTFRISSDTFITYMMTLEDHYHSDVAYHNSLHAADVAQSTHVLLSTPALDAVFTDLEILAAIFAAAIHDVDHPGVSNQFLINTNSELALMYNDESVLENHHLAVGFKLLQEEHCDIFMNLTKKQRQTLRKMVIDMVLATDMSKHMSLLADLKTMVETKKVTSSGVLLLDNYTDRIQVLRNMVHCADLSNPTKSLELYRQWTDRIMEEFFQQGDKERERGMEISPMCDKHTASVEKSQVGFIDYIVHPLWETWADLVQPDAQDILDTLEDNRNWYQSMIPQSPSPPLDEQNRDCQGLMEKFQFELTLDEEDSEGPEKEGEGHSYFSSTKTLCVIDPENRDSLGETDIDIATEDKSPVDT
Outline: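 Live HEK293 cells with a modified cyclic nucleotide-gated (CNG) channel report intracellular cAMP via membrane-potential dye fluorescence (ex 535/em 590 nm). Endogenous PDE-IV was targeted. Compounds were tested at up to 22.9 uM final; RO 20-1724 100 uM served as control.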

[9] = qHTS Assay for Lipid Storage Modulators (AID 1519; calls by dose curve); settings: Drosophila S3 cells, BODIPY lipid droplet/cell ratio, laser cytometry, cells loaded with oleic acid; for activity change, negative = inhibition: at 25.7 µM (top of the series)
Outline: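 Cells seeded at 5,000 per well were treated with compounds over a concentration series and loaded with oleic acid (400 uM, as added). Lipid droplet fluorescence (488 nm excitation, 500-530 nm channel) was read by laser-scanning cytometry and normalized to 20 uM Triacsin C.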

[10] = target: Ubiquitin carboxyl-terminal hydrolase 1 (Homo sapiens) (UniProt O94782); assay: Inhibitors of USP1/UAF1: Pilot qHTS (AID 504865);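 also: rhodamine fluorescence freed from ubiquitin-rhodamine substrate followed over time; top concentration of the series differs between compounds; % is scaled to controls: 0 for no effect and ±100 for the full control effect; nearly all actives have a fitted effect of over 35% in size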
Chain of Ubiquitin carboxyl-terminal hydrolase 1 (Homo sapiens) (O94782 whole entry, looked up): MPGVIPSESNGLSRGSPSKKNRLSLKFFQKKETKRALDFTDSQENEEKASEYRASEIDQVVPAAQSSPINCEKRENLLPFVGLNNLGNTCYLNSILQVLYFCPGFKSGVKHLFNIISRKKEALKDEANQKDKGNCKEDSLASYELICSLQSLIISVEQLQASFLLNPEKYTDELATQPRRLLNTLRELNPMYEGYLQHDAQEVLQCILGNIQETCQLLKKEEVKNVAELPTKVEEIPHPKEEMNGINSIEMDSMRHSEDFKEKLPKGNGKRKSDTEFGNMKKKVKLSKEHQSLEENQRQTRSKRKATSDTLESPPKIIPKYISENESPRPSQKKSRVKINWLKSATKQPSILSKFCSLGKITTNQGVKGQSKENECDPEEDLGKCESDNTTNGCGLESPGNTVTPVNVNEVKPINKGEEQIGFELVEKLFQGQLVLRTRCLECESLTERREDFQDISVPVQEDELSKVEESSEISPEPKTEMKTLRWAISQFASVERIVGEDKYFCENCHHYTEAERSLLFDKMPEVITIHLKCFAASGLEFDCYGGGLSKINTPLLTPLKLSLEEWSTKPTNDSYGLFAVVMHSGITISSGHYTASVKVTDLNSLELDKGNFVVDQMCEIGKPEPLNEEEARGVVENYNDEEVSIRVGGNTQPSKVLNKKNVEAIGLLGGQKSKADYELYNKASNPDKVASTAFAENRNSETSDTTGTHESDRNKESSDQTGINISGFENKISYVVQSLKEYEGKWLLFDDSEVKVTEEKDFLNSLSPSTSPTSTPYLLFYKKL
Outline: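 Enzyme-free wells gave the negative control, while test wells held 1nM USP1/UAF1 preincubated with compound for 15 min at room temperature. Ub-Rho at 150nM final started the reaction, and fluorescence at 480/540 nm was recorded kinetically.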

[11] = target: Luciferin 4-monooxygenase (Photinus pyralis) (UniProt P08659); assay: Biochemical firefly luciferase enzyme assay for NPC (AID 624030);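 also: purified P. pyralis luciferase at 10 nM with luciferin and ATP substrate; 0% = DMSO and -100% = full luciferase inhibition by PTC124 control; nearly all actives have a fitted effect of over 70% in size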
Chain of Luciferin 4-monooxygenase (Photinus pyralis) (P08659 whole entry, looked up): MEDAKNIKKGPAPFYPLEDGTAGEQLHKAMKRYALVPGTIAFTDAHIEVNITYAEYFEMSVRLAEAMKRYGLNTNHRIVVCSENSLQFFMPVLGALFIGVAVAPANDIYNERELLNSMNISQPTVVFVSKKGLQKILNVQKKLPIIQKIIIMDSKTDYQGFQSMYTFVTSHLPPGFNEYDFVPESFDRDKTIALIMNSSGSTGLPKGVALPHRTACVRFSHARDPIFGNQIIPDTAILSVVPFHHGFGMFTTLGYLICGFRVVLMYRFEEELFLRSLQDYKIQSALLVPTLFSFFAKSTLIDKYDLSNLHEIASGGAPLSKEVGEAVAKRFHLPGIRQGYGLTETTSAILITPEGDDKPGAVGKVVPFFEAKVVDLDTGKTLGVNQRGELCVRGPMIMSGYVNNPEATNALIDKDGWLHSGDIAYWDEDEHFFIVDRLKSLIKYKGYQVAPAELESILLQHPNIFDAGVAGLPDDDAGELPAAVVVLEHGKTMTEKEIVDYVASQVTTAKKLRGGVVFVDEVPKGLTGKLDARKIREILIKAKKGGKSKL
Outline: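 Counter-screen for direct inhibition of the luciferase enzyme by approved-drug library compounds, run at 10 nM enzyme in 50 mM Tris acetate (final). Luminescence was read within 5 min of enzyme-buffer addition and normalized to PTC124 versus DMSO (0%).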

[12] = S16 Schwann cell viability assay (CellTiter-Glo assay) (AID 624031);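 also: native untransfected S16 rat Schwann cells; cellular ATP luminescence as a viability measure; plate controls were DMSO-treated cells for no effect and cell-free wells for full effect; nearly all actives have a fitted effect of over 70% in size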
Outline: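 Parental S16 cells, 24 h compound, 37 °C. ATP-luminescence viability; DMSO = 0% activity, empty wells as reference; curves classified by fit quality and efficacy.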

[13] = S16 Schwann cell PMP22 intronic element beta-lactamase assay (AID 624044; calls by dose curve;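 also: 0% = DMSO and -100% = potassium clavulanate positive control; nearly all actives have a fitted effect of over 15% in size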)
Outline: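 Beta-lactamase reporter under a PMP22 intronic regulatory element in stable S16 rat Schwann cells; 24 h compound exposure. 460 nm blue signal normalized between DMSO (0%) and potassium clavulanate, with 535 nm FRET tracking viability; curves classed by r2 and response.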

[14] = qHTS profiling for inhibitors of Plasmodium falciparum proliferation (AID 504749);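 also: 0% = DMSO vehicle and full inhibition = artemisinin control; nearly all actives have a fitted effect of over 60% in size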; settings: P. falciparum in erythrocytes, SYBR Green DNA, 72 h
Outline: (§1)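 Quantitative HTS: compounds pinned into medium, infected erythrocytes added (0.3% parasitemia, 2.5% hematocrit), 72 h culture at 37 C under 5% CO2. Saponin/Triton lysis with SYBR Green I, overnight RT, then fluorescence read.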

[15] = test system: C2A; assay: as above; settings: P. falciparum in erythrocytes, SYBR Green DNA, 72 h; series mostly up to 12.8 µM
Outline: as §1

[16] = test system: CP217; assay: as above; settings: P. falciparum in erythrocytes, SYBR Green DNA, 72 h; series mostly up to 12.8 µM
Outline: as §1

[17] = test system: CP250; assay: as above; settings: P. falciparum in erythrocytes, SYBR Green DNA, 72 h; series mostly up to 12.8 µM
Outline: as §1

[18] = test system: FAB9; assay: as above; settings: P. falciparum in erythrocytes, SYBR Green DNA, 72 h; series mostly up to 12.8 µM
Outline: as §1

[19] = test system: JCK; assay: as above; settings: P. falciparum in erythrocytes, SYBR Green DNA, 72 h; series mostly up to 12.8 µM
Outline: as §1

[20] = test system: SC27B; assay: as above; settings: P. falciparum in erythrocytes, SYBR Green DNA, 72 h; series mostly up to 12.8 µM
Outline: as §1

[21] = measured here: cell count channel max response
[22] = measured here: lipid channel max response
[23] = at 12.8 µM (top of the series), parasite line A
[24] = at 12.8 µM (top of the series), parasite line B

Cc1nccn1C[C@@H]1CCc2c(c3ccccc3n2C)C1=O
-10%: max response [9, 21]
active: Potency [2] 3.98 µM
inactive: outcome [1] | activity change, negative = inhibition [3] -26.8% | outcome [4] | Potency [5] > 20.6 µM | Potency [6] > 20.6 µM | Potency [7] | outcome [8] | activity change, negative = inhibition [9] -8.25% | Potency [10] | Potency [11]
-16.3%: max response [9, 22]

COc1cc2nc(N3CCN(C(=O)[C@@H]4CCCO4)CC3)nc(N)c2cc1OC
inactive: outcome [1] | Potency [2] | activity change, negative = inhibition [3] 12.6% | outcome [4] | Potency [5] > 20.6 µM | Potency [6] > 20.6 µM | Potency [7] | outcome [8] | activity change, negative = inhibition [9] 2.61% | Potency [10] | Potency [11] | outcome [12] | Potency [13] | activity, negative = inhibition ([14]; at 28.7 µM (top of the series), parasite line A) 10.8% | activity, negative = inhibition ([14]; at 28.7 µM (top of the series), parasite line B) 8.54% | Potency [15] | Potency [16] | Potency [17] | Potency [18] | Potency [19] | Potency [20]
-3.95%: max response [9, 21]
-0.955%: max response [9, 22]

NC(=O)N[C@H]1NC(=O)NC1=O
17.1%: max response [9, 22]
inactive: outcome [1] | Potency [2] | activity change, negative = inhibition [3] -6.77% | outcome [4] | Potency [5] > 20.6 µM | Potency [6] > 20.6 µM | outcome [8] | activity change, negative = inhibition [9] -0.627% | Potency [11] | outcome [12] | Potency [13] | activity, negative = inhibition [14, 23] 2.27% | activity, negative = inhibition [14, 24] 16.7% | Potency [15] | Potency [16] | Potency [17] | Potency [18] | Potency [19] | Potency [20]
21.8%: max response [9, 21]

NS(=O)(=O)c1cc2c(cc1Cl)N[C@@H](CC1CCCC1)NS2(=O)=O
1.17%: max response [9, 21]
inactive: outcome [1] | Potency [2] | activity change, negative = inhibition [3] -6.75% | outcome [4] | Potency [5] > 20.6 µM | Potency [6] > 20.6 µM | Potency [7] | outcome [8] | activity change, negative = inhibition [9] -0.977% | Potency [10] | Potency [11] | outcome [12] | activity, negative = inhibition [14, 23] -0.239% | activity, negative = inhibition [14, 24] 5.35% | Potency [15] | Potency [16] | Potency [17] | Potency [18] | Potency [19] | Potency [20]
1.04%: max response [9, 22]

From PubChem BioAssay (NCATS)
